Measured values reported in the supplement of paper PMC12350171.
Counter-ions that a name gives are not always drawn.

test system: Haemophilus parainfluenzae; assay: growth AUC normalised to DMSO control (fraction of control); higher = less growth inhibition, active = hit call of the paper; details: 20 µM;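 active = AUC significantly below DMSO controls by Student t-fit with adjusted P under 0.01; inactive = not significantly reduced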
Procedure, shortened: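 For the AUC endpoint, growth curves were integrated by the trapezoidal rule up to the exponential-to-stationary transition and normalised to DMSO controls on the same plate. The curves came from OD578 readings taken hourly for 24 h, in three biological replicates. Pathogens had been passaged anaerobically twice and inoculated at an OD578 of 0.01 into pre-reduced mGAM plates carrying 20 μM compound and 1% DMSO, sealed with breathable membranes. Medium for Haemophilus parainfluenzae also contained hemin and NAD.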

Row | Compound | growth AUC normalised to DMSO control
1 | COc1ccc(C(Cl)=C(c2ccc(OC)cc2)c2ccc(OC)cc2)cc1 [Chlorotrianisene] | 0.951 (inactive)
2 | Oc1c(Cl)cc(Cl)c(Cl)c1Cc1c(O)c(Cl)cc(Cl)c1Cl [Hexachlorophene] | 0.0305 (active)
3 | C[C@@H](O)[C@H]1C(=O)N2C(C(=O)O)=C(SCCNC=N)C[C@H]12 [Imipenem] | 1.01 (inactive)
4 | C=CC[N@@+]12CC[C@@]34c5ccccc5N5/C=C6/[C@H]7C[C@H]8[C@@]9(CC[N@@+]8(CC=C)C/C7=C/CO)c7ccccc7N(/C=C(/[C@@H](C[C@@H]31)/C(=C\CO)C2)[C@H]54)[C@@H]69 [Alcuronium chloride] | 1 (inactive)
5 | COc1ccc2c(c1)N(C[C@H](C)CN(C)C)c1ccccc1S2 [Methotrimeprazine maleate salt] | 1.04 (inactive)
6 | CCc1cc(C(N)=S)ccn1 [Ethionamide] | 0.983 (inactive)
7 | CN1CCN2c3ccccc3Cc3ccccc3C2C1 (centres undefined) [Mianserine hydrochloride] | 0.903 (inactive)
8 | CC1CS(=O)(=O)CCN1/N=C/c1ccc([N+](=O)[O-])o1 (centres undefined) [Nifurtimox] | 0.596 (active)
9 | NS(=O)(=O)c1cc2c(cc1Cl)NC(CC1CCCC1)NS2(=O)=O (centres undefined) [Cyclopenthiazide] | 0.982 (inactive)
10 | O=C(CCCN1CC=C(n2c(=O)[nH]c3ccccc32)CC1)c1ccc(F)cc1 [Droperidol] | 0.995 (inactive)
11 | CCCCOc1ccc(C(=O)CCN2CCCCC2)cc1 [Dyclonine hydrochloride] | 0.921 (inactive)
12 | NC[C@@H]1O[C@H](O[C@H]2[C@@H](O)[C@H](O[C@@H]3[C@@H](O)[C@H](N)C[C@H](N)[C@H]3O[C@H]3O[C@H](CO)[C@@H](O)[C@H](O)[C@H]3N)O[C@@H]2CO)[C@H](N)[C@@H](O)[C@@H]1O [Paromomycin sulfate] | 0.88 (inactive)
13 | OC(CCN1CCCCC1)(c1ccccc1)C1CC2C=CC1C2 (centres undefined) [Biperiden hydrochloride] | 0.95 (inactive)
14 | CCOC(=O)[N-]c1c[n+](N2CCOCC2)no1 [Molsidomine] | 1.03 (inactive)
15 | N[C@@H](Cc1ccc(O)c(O)c1)C(=O)O [Levodopa] | 1.02 (inactive)
16 | Clc1ccc2c(c1)C(N1CCNCC1)=Nc1ccccc1O2 [Amoxapine] | 0.963 (inactive)
17 | NC(=O)c1cc[n+](CC2=C(C(=O)[O-])N3C(=O)[C@@H](NC(=O)[C@@H](c4ccccc4)S(=O)(=O)O)[C@H]3SC2)cc1 [Cefsulodin sodium salt] | 0.912 (inactive)
18 | C[C@]12C=CC(=O)C=C1CC[C@@H]1[C@@H]2[C@@H](O)C[C@@]2(C)[C@H]1CC[C@]2(O)C(=O)CO [Prednisolone] | 0.935 (inactive)
19 | Cc1cccc(C)c1NC(=O)C1CCCCN1C (centres undefined) [Mepivacaine hydrochloride] | 1.07 (inactive)
20 | Cc1ccc(NC(=O)c2ccc(CN3CCN(C)CC3)cc2)cc1Nc1nccc(-c2cccnc2)n1 [Imatinib] | 1.09 (inactive)

Row | Compound | growth AUC normalised to DMSO control
21 | c1ccc([C@H]2CN3CCSC3=N2)cc1 [Levamisole hydrochloride] | 0.991 (inactive)
22 | CC(C)(C)C(=O)OCOC(=O)[C@@H]1N2C(=O)[C@@H](NC(=O)[C@H](N)c3ccccc3)[C@H]2SC1(C)C [Pivampicillin] | 0.942 (inactive)
23 | CCOC(=O)C1=C(C)NC(C)=C(C(=O)OC)C1c1cccc([N+](=O)[O-])c1 (centres undefined) [Nitrendipine] | 1.03 (inactive)
24 | Nc1c(Br)cc(Br)cc1CN[C@H]1CC[C@H](O)CC1 [Ambroxol hydrochloride] | 0.988 (inactive)
25 | CN(C)[C@@H]1C(=O)C(C(N)=O)=C(O)[C@@]2(O)C(=O)C3=C(O)c4c(O)ccc(Cl)c4[C@@H](O)[C@H]3C[C@@H]12 [Demeclocycline hydrochloride] | 0.0384 (active)
26 | CN(C)CC/C=C1\c2ccccc2CSc2ccccc21 [Dosulepin hydrochloride] | 0.865 (inactive)
27 | Cc1ncc(CO)c(CO)c1O [Pyridoxine hydrochloride] | 0.958 (inactive)
28 | COC(=O)C1=C(C)NC(C)=C(C(=O)OCCN(C)Cc2ccccc2)C1c1cccc([N+](=O)[O-])c1 (centres undefined) [Nicardipine hydrochloride] | 1.01 (inactive)
29 | C[N+](C)(C)CCCCCC[N+](C)(C)C [Hexamethonium dibromide dihydrate] | 0.852 (inactive)
30 | CCCc1nc(C)c2c(=O)nc(-c3cc(S(=O)(=O)N4CCN(CC)CC4)ccc3OCC)[nH]n12 [Vardenafil] | 1.03 (inactive)
31 | CCOC(=O)NNc1nncc2ccccc12 [Todralazine hydrochloride] | 1.01 (inactive)
32 | CCS(=O)(=O)CCn1c([N+](=O)[O-])cnc1C [Tinidazole] | 0.987 (inactive)
33 | CCCCC(CC)CNC(=N)NC(=N)NCCCCCCNC(=N)NC(=N)NCC(CC)CCCC (centres undefined) [Alexidine dihydrochloride] | 0.861 (inactive)
34 | NNCCc1ccccc1 [Phenelzine sulfate] | 1.02 (inactive)
35 | O=C(O)CCC(=O)Nc1ccc(S(=O)(=O)Nc2nccs2)cc1 [Succinylsulfathiazole] | 1.01 (inactive)
36 | COC(=O)C1=C(C#N)NC(C)=C(C(=O)OC(C)C)C1c1cccc([N+](=O)[O-])c1 (centres undefined) [Nilvadipine] | 0.985 (inactive)
37 | Cc1c(C)c2c(c(C)c1O)CCC(C)(C(=O)O)O2 (centres undefined) [Trolox] | 1 (inactive)
38 | N=C(N)NCc1cccc(I)c1 [Iobenguane sulfate] | 1.02 (inactive)
39 | O=C(O)CNC(=O)C(CS)Cc1ccccc1 (centres undefined) [Thiorphan] | 0.891 (inactive)
